Test results from the supplement of paper PMC10849652.
Targets with a hit are over-represented here; the source holds about 7,900 in all. About 0.6% of all pairs of compound and target were hits. A number with no mark means an inactive call.

How the values were obtained:
Experiment in all cases: log2 fold change, soluble protein after heating vs DMSO (PISA); higher = thermal stabilisation; K562 cells, 10 uM, 30 min; active = over 0.2 and 3.5 SD of the protein, either way, in both replicates (recomputed)
volasertib = compound: CC[C@@H]1C(=O)N(C)c2cnc(Nc3ccc(C(=O)N[C@H]4CC[C@H](N5CCN(CC6CC6)CC5)CC4)cc3OC)nc2N1C(C)C [volasertib]
Summary of the method: (§1)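 K562 cells at 2×10^6 cells/mL were exposed to 10 μM compound for 30 min, then aliquots were heated for 3 min across 48°C-58°C, pooled, and extracted in PBS containing 0.5% NP-40 at 4°C. The supernatant after 21,000xg for 90 min was taken as soluble protein and measured by TMTpro 16plex LC-MS/MS with channel sums equalised. Thermal stability is reported relative to control samples, with values from duplicates. Fold changes are given on a log2 scale.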

[1] = compound: CC[C@H](C)N1C=C(C2=C(C=C(C=C21)C3=CN=C(C=C3)N4CCNCC4)C(=O)NCC5=C(C=C(NC5=O)C)C)C
Summary of the method: as §1

epoxomicin = compound: CC[C@H](C)[C@@H](C(=O)N[C@@H]([C@@H](C)O)C(=O)N[C@@H](CC(C)C)C(=O)[C@]1(CO1)C)NC(=O)[C@H]([C@@H](C)CC)N(C)C(=O)C [epoxomicin]
Summary of the method: as §1

[2] = compound: CCn1c(C(=O)N(C2CC2)C2CC2)cc2c3c(ncn3C)c(Nc3cc(C)n(C)n3)nc21
Summary of the method: as §1

[3] = compound: CCn1cc(-c2ccnc3[nH]c(-c4cccc(CN(C)C)c4)cc23)c(-c2ccc(NC(=O)N(C)C)cc2)n1
Summary of the method: as §1

[4] = compound: CN(C)CC(=O)Nc1ccc2[nH]c(=O)c3ccccc3c2c1
Summary of the method: as §1

rosiglitazone = compound: CN(CCOC1=CC=C(C=C1)C[C@H]2C(=O)NC(=O)S2)C3=CC=CC=N3 (racemic) [rosiglitazone]
Summary of the method: as §1

[5] = compound: CN1C2=C(C3=C1C(=O)N(N=C3)CC4=CC(=CC=C4)N)SC(=C2)S(=O)C
Summary of the method: as §1

[6] = compound: CN1CCC(CNc2ccc3ncc(-c4cccc(OC(F)(F)F)c4)n3n2)CC1
Summary of the method: as §1

saracatinib = compound: CN1CCN(CCOc2cc(OC3CCOCC3)c3c(Nc4c(Cl)ccc5c4OCO5)ncnc3c2)CC1 [saracatinib]
Summary of the method: as §1

sotrastaurin = compound: CN1CCN(c2nc(C3=C(c4c[nH]c5ccccc45)C(=O)NC3=O)c3ccccc3n2)CC1 [sotrastaurin]
Summary of the method: as §1

Tubastatin A = compound: CN1CCc2c(c3ccccc3n2Cc2ccc(C(=O)NO)cc2)C1 [Tubastatin A]
Summary of the method: as §1

[7] = compound: CNC(=O)C1=CC=CC=C1NC2=NC(=NC=C2Cl)NC3=C(C=C(C=C3)N4CCOCC4)OC
Summary of the method: as §1

defactinib = compound: CNC(=O)c1ccc(Nc2ncc(C(F)(F)F)c(NCc3nccnc3N(C)S(C)(=O)=O)n2)cc1 [defactinib]
Summary of the method: as §1

[8] = compound: CNc1nc(-c2ccc3c(N)n[nH]c3c2)cc(N2C[C@@H](C(=O)NC3CCCCC3)CC[C@H]2C)n1
Summary of the method: as §1

[9] = compound: COC(=O)[C@H](CCSC)NC(=O)C1=C(C=C(C=C1)NC[C@H](CS)N)C2=CC=CC=C2
Summary of the method: as §1

[10] = compound: CC[C@@H]1C(=O)N(C)c2cnc(Nc3ccc(C(=O)NC4CCN(C)CC4)cc3OC)nc2N1C1CCCC1
Summary of the method: as §1

alvocidib = compound: CN1CC[C@H](c2c(O)cc(O)c3c(=O)cc(-c4ccccc4Cl)oc23)[C@H](O)C1 [alvocidib]
Summary of the method: as §1

rucaparib = compound: CNCc1ccc(-c2[nH]c3cc(F)cc4c3c2CCNC4=O)cc1 [rucaparib]
Summary of the method: as §1

encorafenib = compound: COC(=O)N[C@@H](C)CNc1nccc(-c2cn(C(C)C)nc2-c2cc(Cl)cc(NS(C)(=O)=O)c2F)n1 [encorafenib]
Summary of the method: as §1

Chain of UniProt Q8TCG2 (Q8TCG2 whole entry, looked up): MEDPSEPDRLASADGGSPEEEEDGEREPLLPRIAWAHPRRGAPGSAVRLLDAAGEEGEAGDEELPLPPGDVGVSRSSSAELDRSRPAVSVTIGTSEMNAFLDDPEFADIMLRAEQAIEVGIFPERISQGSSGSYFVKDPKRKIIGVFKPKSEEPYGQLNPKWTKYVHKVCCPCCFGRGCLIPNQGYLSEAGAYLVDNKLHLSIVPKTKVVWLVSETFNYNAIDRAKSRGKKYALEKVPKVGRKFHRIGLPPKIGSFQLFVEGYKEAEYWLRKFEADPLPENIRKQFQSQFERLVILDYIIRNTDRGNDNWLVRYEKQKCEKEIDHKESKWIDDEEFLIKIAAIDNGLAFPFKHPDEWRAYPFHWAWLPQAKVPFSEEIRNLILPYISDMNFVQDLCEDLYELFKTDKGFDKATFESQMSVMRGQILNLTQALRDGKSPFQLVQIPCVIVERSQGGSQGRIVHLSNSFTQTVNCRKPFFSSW
Chain of UniProt Q15111 (Q15111 whole entry, looked up): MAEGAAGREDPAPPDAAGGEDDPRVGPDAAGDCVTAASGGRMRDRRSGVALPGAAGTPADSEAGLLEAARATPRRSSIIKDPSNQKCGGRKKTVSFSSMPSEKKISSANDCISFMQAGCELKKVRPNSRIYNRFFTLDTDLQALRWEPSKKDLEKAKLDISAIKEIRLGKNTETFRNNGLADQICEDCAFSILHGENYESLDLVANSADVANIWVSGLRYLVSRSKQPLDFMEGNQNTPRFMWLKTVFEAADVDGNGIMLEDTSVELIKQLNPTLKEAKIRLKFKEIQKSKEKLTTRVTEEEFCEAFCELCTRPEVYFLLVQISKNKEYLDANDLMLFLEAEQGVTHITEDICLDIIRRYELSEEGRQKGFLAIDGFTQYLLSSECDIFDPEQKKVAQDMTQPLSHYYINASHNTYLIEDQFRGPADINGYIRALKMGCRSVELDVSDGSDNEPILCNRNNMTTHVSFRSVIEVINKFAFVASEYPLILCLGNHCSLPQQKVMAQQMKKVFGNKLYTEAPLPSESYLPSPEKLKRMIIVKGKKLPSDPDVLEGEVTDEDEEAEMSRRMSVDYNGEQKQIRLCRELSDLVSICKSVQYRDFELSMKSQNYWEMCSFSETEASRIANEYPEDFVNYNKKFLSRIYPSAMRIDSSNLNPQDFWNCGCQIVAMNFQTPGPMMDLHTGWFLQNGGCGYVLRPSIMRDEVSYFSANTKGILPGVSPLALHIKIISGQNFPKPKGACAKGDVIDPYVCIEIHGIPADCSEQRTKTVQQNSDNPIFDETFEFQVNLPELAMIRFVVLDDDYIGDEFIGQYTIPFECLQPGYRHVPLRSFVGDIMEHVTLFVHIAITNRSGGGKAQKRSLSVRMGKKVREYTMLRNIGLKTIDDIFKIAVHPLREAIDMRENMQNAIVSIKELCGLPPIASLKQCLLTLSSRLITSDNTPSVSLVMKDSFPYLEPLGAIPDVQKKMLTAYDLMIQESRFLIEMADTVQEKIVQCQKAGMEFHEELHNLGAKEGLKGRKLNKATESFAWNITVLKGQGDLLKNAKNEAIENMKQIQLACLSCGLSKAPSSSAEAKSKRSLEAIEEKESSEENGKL
Chain of UniProt Q16513 (Q16513 whole entry, looked up): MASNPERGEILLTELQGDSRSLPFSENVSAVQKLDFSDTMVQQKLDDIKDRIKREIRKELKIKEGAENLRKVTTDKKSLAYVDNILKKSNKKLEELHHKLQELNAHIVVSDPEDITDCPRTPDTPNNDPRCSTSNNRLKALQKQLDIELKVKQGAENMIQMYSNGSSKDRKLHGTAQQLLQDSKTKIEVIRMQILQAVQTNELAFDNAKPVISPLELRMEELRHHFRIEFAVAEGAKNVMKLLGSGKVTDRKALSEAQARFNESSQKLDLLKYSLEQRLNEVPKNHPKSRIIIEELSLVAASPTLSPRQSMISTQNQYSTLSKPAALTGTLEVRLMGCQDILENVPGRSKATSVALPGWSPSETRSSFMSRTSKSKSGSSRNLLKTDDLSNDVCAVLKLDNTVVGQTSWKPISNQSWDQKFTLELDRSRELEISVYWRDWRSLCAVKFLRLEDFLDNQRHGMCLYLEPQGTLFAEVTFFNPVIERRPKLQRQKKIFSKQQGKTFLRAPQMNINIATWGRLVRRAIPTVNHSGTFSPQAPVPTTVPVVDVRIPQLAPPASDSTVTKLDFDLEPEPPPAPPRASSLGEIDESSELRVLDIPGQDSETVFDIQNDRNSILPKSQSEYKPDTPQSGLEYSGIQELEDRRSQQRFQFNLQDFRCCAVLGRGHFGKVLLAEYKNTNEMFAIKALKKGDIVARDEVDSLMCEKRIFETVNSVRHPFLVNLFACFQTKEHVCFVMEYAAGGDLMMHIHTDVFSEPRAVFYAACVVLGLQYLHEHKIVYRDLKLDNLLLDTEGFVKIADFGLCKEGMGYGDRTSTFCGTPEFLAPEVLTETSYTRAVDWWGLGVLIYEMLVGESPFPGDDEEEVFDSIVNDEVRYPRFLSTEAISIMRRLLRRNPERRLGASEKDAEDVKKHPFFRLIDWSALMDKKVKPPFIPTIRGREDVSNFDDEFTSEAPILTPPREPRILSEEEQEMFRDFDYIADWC
Chain of UniProt P05423 (P05423 whole entry, looked up): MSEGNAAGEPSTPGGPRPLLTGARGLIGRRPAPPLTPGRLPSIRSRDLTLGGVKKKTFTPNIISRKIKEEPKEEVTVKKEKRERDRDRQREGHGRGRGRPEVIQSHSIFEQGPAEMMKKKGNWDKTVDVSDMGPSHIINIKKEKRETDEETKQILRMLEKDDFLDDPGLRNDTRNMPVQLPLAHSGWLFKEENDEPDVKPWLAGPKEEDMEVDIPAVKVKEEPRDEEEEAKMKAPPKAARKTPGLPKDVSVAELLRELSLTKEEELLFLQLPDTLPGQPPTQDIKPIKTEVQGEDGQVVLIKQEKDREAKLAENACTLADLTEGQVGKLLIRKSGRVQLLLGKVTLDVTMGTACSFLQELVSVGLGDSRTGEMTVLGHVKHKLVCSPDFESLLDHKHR
Chain of UniProt Q14671 (Q14671 whole entry, looked up): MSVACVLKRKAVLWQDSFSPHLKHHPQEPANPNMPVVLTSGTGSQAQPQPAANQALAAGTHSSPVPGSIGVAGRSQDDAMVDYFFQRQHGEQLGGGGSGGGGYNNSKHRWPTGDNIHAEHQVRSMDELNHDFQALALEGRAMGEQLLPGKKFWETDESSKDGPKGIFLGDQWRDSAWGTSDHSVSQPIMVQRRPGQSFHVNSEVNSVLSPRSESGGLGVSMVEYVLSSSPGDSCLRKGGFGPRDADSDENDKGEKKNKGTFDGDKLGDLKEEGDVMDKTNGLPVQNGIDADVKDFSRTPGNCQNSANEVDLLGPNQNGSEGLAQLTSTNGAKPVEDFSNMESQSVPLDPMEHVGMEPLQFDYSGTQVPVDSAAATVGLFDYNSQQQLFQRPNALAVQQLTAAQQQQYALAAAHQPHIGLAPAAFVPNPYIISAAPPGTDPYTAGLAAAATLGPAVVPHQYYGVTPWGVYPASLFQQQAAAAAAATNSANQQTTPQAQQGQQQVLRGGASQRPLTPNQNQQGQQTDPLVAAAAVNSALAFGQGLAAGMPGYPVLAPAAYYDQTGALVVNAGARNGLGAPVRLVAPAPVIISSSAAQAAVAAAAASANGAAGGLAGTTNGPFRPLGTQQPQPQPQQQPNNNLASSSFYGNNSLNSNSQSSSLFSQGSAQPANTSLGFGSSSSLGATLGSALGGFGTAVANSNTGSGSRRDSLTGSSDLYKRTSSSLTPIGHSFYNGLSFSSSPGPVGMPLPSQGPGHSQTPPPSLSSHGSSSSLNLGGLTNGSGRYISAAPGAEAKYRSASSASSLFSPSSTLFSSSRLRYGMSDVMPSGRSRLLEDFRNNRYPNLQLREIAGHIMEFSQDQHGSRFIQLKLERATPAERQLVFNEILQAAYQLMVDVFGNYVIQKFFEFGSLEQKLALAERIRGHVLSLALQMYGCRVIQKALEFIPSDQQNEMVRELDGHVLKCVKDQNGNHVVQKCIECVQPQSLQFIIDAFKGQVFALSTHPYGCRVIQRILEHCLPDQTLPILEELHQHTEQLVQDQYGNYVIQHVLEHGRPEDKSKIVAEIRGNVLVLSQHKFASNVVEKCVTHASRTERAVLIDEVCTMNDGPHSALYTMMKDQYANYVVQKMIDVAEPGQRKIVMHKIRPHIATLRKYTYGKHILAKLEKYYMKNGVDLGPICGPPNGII
Chain of UniProt O94806 (O94806 whole entry, looked up): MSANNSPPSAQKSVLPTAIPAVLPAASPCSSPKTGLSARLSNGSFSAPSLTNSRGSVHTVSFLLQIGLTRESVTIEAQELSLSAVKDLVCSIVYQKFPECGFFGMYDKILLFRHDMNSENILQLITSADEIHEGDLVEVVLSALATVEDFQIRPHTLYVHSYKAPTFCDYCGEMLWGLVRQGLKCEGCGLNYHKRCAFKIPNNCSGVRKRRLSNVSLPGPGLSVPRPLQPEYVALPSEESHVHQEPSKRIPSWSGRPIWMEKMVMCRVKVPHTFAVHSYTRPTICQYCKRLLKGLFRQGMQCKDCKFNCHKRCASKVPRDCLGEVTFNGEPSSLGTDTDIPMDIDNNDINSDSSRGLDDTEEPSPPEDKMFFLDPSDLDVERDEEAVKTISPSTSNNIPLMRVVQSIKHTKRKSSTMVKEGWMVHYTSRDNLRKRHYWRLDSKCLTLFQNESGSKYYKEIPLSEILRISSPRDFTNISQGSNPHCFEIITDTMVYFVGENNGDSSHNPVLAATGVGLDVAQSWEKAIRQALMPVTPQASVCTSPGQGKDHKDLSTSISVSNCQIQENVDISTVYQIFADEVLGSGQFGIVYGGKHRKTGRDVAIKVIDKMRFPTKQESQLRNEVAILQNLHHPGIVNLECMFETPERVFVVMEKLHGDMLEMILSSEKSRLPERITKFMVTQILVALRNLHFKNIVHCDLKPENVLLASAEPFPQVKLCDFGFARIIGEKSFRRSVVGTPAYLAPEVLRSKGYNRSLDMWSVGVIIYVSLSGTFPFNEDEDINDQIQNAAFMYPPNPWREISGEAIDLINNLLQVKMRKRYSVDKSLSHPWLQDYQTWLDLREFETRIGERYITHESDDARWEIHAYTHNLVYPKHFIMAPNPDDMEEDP

Row | Target | log2 fold change (volasertib) | log2 fold change [1] | log2 fold change (epoxomicin) | log2 fold change [2] | log2 fold change [3] | log2 fold change [4] | log2 fold change (rosiglitazone) | log2 fold change [5] | log2 fold change [6] | log2 fold change (saracatinib) | log2 fold change (sotrastaurin) | log2 fold change (Tubastatin A) | log2 fold change [7] | log2 fold change (defactinib) | log2 fold change [8] | log2 fold change [9] | log2 fold change [10] | log2 fold change (alvocidib) | log2 fold change (rucaparib) | log2 fold change (encorafenib)
1 | PTK2B (UniProt Q14289) | -1.28 (active) | -0.244 | -0.012 | -0.198 | -0.141 | 0.017 | 0.165 | 0.082 | -0.051 | 0.163 | -0.104 | 0.078 | 0.309 | 0.36 | -0.034 | -0.155 |  |  |  | 
2 | PLCL1 (UniProt Q15111) |  | 0.232 | -0.034 | -0.206 | 0.311 | 0.035 | -0.128 |  | -0.094 |  | 0.032 | 0.166 | -0.131 | -0.02 |  | 0.047 | -0.018 | 0.109 | 0.2 | 0.018
3 | PRKD3 (UniProt O94806) |  |  |  | -0.033 | -0.125 | 0.059 | 0.192 | -0.002 | -0.418 | 0.023 | -0.31 |  | -0.335 | -0.068 | 0.002 | -0.058 |  | 0.066 |  | 
4 | PRKD2 (UniProt M0R346) |  |  | -0.072 |  | -0.025 |  | -0.026 |  | -0.14 |  | -0.247 |  |  |  |  |  |  |  |  | 
5 | PDE4A (UniProt P27815) | -0.331 |  | -0.124 | 0.099 |  | 0.082 | 0.078 |  |  |  |  | 0.054 | 0.017 | -0.145 |  | -0.018 |  | -0.263 |  | 
6 | PIAS4 (UniProt Q8N2W9) | -0.406 |  | 0.11 |  | -0.064 |  |  | 0.173 | 0.062 | -0.207 |  | -0.057 |  |  | -0.043 |  |  |  |  | 
7 | PLCXD1 (UniProt Q9NUJ7) |  |  |  |  |  |  | 0.009 |  |  |  |  |  |  |  |  |  |  |  |  | 
8 | PI4K2B (UniProt Q8TCG2) |  | -0.039 |  | -0.057 | 0.045 | -0.024 | 0.004 | 0.079 | -0.1 | -0.067 | 0.04 | 0.028 | -0.016 | 0.003 | -0.096 | -0.099 | -0.147 | -0.05 | 0.097 | -0.148
9 | PPP1R12B isoform 6 (UniProt O60237) |  | 0.088 |  | -0.11 |  |  | 0.006 |  |  |  |  |  | 0 |  |  |  |  |  |  | 
10 | PUM1 (UniProt Q14671) |  |  |  | -0.01 | -0.084 |  |  | 0.078 | -0.026 | -0.155 |  | 0 | -0.348 |  | -0.232 |  |  | -0.083 |  | 
11 | PKN2 (UniProt Q16513) | -0.135 | 0.159 | -0.027 | -0.197 | -0.046 | 0.009 | 0.026 | 0.027 | -0.288 (active) | -0.059 |  | 0.025 | 0.037 | -0.099 | -0.037 | -0.05 |  | -0.159 | -0.039 | 0.024
12 | PCBP2 (UniProt F8VZX2) |  | 0.075 |  | 0.073 |  |  | 0.065 | 0.098 |  | 0.009 |  |  | 0.06 |  | 0.084 |  |  | -0.3 |  | 
13 | PSMD8 (UniProt K7EK21) |  |  |  |  |  |  |  |  |  |  |  |  |  |  |  |  |  | 0.25 |  | 
14 | PLK1 (UniProt P53350) | -2.06 (active) | 0.049 | 0.044 | -0.023 | 0.033 | -0.016 | 0.016 | -0.029 | -0.068 | 0.034 | -0.223 | -0.058 | -2.06 (active) | -0.165 | -0.008 | -0.013 |  | 0.14 | 0.052 | 0.058
15 | PAN2 (UniProt Q504Q3) |  | 0.167 |  |  |  | 0.006 | 0.181 | 0.143 |  | 0.113 |  |  |  | 0.001 | -0.048 | -0.045 | 0.101 |  | -0.656 (active) | 0.073
16 | POLR3D (UniProt P05423) | -0.394 (active) | 0.107 | -0.066 | -0.06 | 0.032 | 0.018 | -0.005 | 0.61 | -0.035 | 0.264 | -0.029 | 1.53 | -0.074 | -0.027 | 0.425 | -0.08 |  | 0.024 |  | 
17 | PPP2R5C isoform 2 (UniProt Q13362) |  |  |  | -0.099 |  |  | 0.009 |  |  |  |  |  | -0.017 |  |  |  | -0.209 |  | -0.063 | 0.003
18 | PUF60 isoform 2 (UniProt Q9UHX1) | -0.372 |  |  |  |  | 0.067 | -0.011 | -0.259 |  | 0.107 |  | 0.202 |  | -0.165 | -0.403 | -0.089 |  | -0.306 |  | 
